Laboratory results reported in PubChem BioAssay (NCI).
This is part of a sample that, as a whole, favours compounds with a hit. Of some 79,000 tested, about 15% had one in any assay. Unmarked numbers belong to inactive results. Rule as the data show it: active = growth inhibition above about 70%; inactive = the rest.

Assay: NCI Yeast Anticancer Drug Screen. Data for the mec2-1 strain (AID 157)
Settings: S. cerevisiae mec2-1 strain, at 50.0 µM, active compounds read high
Method in brief: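 Growth inhibition is read against vehicle-treated controls after compound exposure of the mec2-1 yeast strain, which is defective in DNA damage repair or cell cycle control.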

Question: With `O=C(c1ccccc1)C1(c2ccccc2)CCCCC1` as the molecule, how does the growth inhibition read?
Answer: 15.6%

Question: Which growth inhibition does the source give for `CCN(CC)CCC(=O)c1ccc(OC)cc1` here?
Answer: 16.3%

Question: For `COc1cccc(Nc2nc(NS(=O)(=O)c3cc(C)c(Cl)cc3S)n[nH]2)c1`, which growth inhibition is on record?
Answer: -2.3%

Question: For `Cc1ccc(N=Nc2c(O)n(C)c(=O)n(C)c2=O)cc1C`, which growth inhibition is on record?
Answer: -5.7%

Question: Which growth inhibition does the source give for `Cn1c(=O)c2[nH]c(SCC(=O)O)nc2n(C)c1=O` here?
Answer: 0.95%

Question: With `Cc1cc2c(=O)cc(-c3ccc(C(F)(F)F)cc3)oc2c(C(=O)O)c1C` as the molecule, how does the growth inhibition read?
Answer: -3.8%

Question: For `Cc1cnc2cccc(C)c2c1Cl`, which growth inhibition is on record?
Answer: 0.05%

Question: With `CO/N=C1/c2sccc2[C@H](NC(=O)C(Cc2ccccc2)NC(=O)OC(C)(C)C)[C@@H]1O` (stereo not given in full) as the molecule, how does the growth inhibition read?
Answer: -13.1%

Question: With `C(=Nc1ccc2ccccc2c1)c1cccs1` as the molecule, how does the growth inhibition read?
Answer: -3.2%

Question: With `O=C(Nc1ccc2ccccc2c1)C(F)(F)F` as the molecule, how does the growth inhibition read?
Answer: -1%

Question: With `CCCCCCCC(=O)NN(Cn1c(=S)sc2ccccc21)Cn1c(=S)sc2ccccc21` as the molecule, how does the growth inhibition read?
Answer: 9.25%

Question: With `Cc1cc(=O)oc2c(CNC(Cc3ccccc3)C(=O)O)c(O)ccc12` (stereo not given) as the molecule, how does the growth inhibition read?
Answer: -40.6%

Question: Which growth inhibition does the source give for `O=C(N/N=C/c1ccc(Cl)cc1)c1ccccc1NC(=O)C1CC1` here?
Answer: -14.2%

Question: For `CN(C)C1CS(=O)(=O)OC2=C1COCC2` (stereo not given), which growth inhibition is on record?
Answer: 9.8%

Question: Which growth inhibition does the source give for `COc1cc2cccc(NC(=O)c3cc(OC)c(OC)c(OC)c3Br)c2cc1OC` here?
Answer: 12.4%

Question: Which growth inhibition does the source give for `CCOCCOCCOC(=O)CC(C)=O` here?
Answer: 24.9%

Question: Which growth inhibition does the source give for `CC(CO)CCC(=O)C(C)C1CC2(C)CCC3C(CCC4CC(O)CCC43C)C2C12SCCS2` (stereo not given) here?
Answer: 19.5%

Question: For `C(=Nc1ccc(N2CCOCC2)cc1)c1ccc2c(c1)OCO2`, which growth inhibition is on record?
Answer: -7%

Question: With `Cc1ccc(S(=O)(=O)NCNS(=O)(=O)c2ccc(C)cc2)cc1` as the molecule, how does the growth inhibition read?
Answer: -7%

Question: Which growth inhibition does the source give for `COc1cc(/C=C/C(=O)N[C@@H]2C(=O)N3[C@@H]2SC(C)(C)[C@@H]3C(=O)O)cc(OC)c1OC` here?
Answer: -18.4%

Question: With `O=P(O)(O)c1ccc(Cl)cc1` as the molecule, how does the growth inhibition read?
Answer: -1.3%

Question: Which growth inhibition does the source give for `CC1(C)CC2(C)OC3(C)CC(C)(C)OC3(C)OC2(C)O1` (stereo not given) here?
Answer: 6.45%

Question: For `NC(=S)NNCC(=O)CC(O)(C(F)(F)F)C(F)(F)Cl` (stereo not given), which growth inhibition is on record?
Answer: -6.95%

Question: With `Oc1c(O)c(Cc2ccccc2)c(Cc2ccccc2)c(Cc2ccccc2)c1Cc1ccccc1` as the molecule, how does the growth inhibition read?
Answer: -19.8%

Question: Which growth inhibition does the source give for `COC(=O)c1cc(C)c(C(=O)O)c(C)c1` here?
Answer: 22.5%

Question: With `CC(C)(C)OC(=O)CC1(C)NC(C(=O)O)C(C)(C)S1` (stereo not given) as the molecule, how does the growth inhibition read?
Answer: -0.65%

Question: For `O=C(c1ccc([N+](=O)[O-])cc1)c1cc2ccccc2oc1=O`, which growth inhibition is on record?
Answer: -8.5%

Question: Which growth inhibition does the source give for `CCCCCCCSCC1OC(n2cnc3c(N)ncnc32)C(O)C1O` (stereo not given) here?
Answer: 11.1%

Question: With `CC1N(N2C(=O)CS(=O)(=O)C2C)C(=O)CS1(=O)=O` (stereo not given) as the molecule, how does the growth inhibition read?
Answer: -3.95%

Question: For `CN(CCN(C)C(=O)CCn1cc(F)c(=O)[nH]c1=O)C(=O)CCn1cc(F)c(=O)[nH]c1=O`, which growth inhibition is on record?
Answer: 18.2%

Question: With `COc1cc2c(c3c1CCC(C)(C)O3)Cc1c(cc(OC)c(OC)c1CCC(C)(C)O)O2` as the molecule, how does the growth inhibition read?
Answer: -3.9%

Question: Which growth inhibition does the source give for `NCC(=O)NCCC(=O)O` here?
Answer: -6.7%

Question: With `CC(=O)OCC1COC(C)(c2ccccc2)O1` (stereo not given) as the molecule, how does the growth inhibition read?
Answer: 0.3%

Question: With `CC/C(=C\c1ccc(OC)cc1)c1ccc(OC)cc1` as the molecule, how does the growth inhibition read?
Answer: -31.1%

Question: With `CC(=O)OC(C)=O` as the molecule, how does the growth inhibition read?
Answer: 9.9%

Question: For `NC(=O)N1CCCCC1`, which growth inhibition is on record?
Answer: -6.6%

Question: With `C=C1C(=O)OC2(C)CCC1CC1OC1(C)CC/C=C(\C)CCC2OC(C)=O` (stereo not given) as the molecule, how does the growth inhibition read?
Answer: -6.55%

Question: With `CCc1nc(N)nc(C(=O)NCCNC(=O)c2nc(N)nc(CC)c2C)c1C` as the molecule, how does the growth inhibition read?
Answer: -14.2%

Question: For `COC(=O)C(=O)C(C(=O)c1cccc2ccccc12)c1nc2n(c1O)C(=N)N=N2` (stereo not given), which growth inhibition is on record?
Answer: 4.45%

Question: With `O=[N+]([O-])c1ccc(-c2ccc(-c3ccccc3)cc2)cc1` as the molecule, how does the growth inhibition read?
Answer: -12.7%

Assay: NCI Yeast Anticancer Drug Screen. Data for the sgs1 mgt1 strain (AID 161);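 also: 0% = growth of cultures given vehicle only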
Settings: S. cerevisiae sgs1 mgt1 strain, at 50.0 µM, active compounds read high
Method in brief: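 Percent growth inhibition was derived by comparing compound-exposed mutant yeast with vehicle-exposed cultures. The strain carries alterations in DNA damage repair.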

Question: For `O=C(c1ccccc1)C1(c2ccccc2)CCCCC1`, which growth inhibition is on record?
Answer: 20.1%

Question: With `CCN(CC)CCC(=O)c1ccc(OC)cc1` as the molecule, how does the growth inhibition read?
Answer: 2.45%

Question: Which growth inhibition does the source give for `COc1cccc(Nc2nc(NS(=O)(=O)c3cc(C)c(Cl)cc3S)n[nH]2)c1` here?
Answer: -6.25%

Question: For `Cc1ccc(N=Nc2c(O)n(C)c(=O)n(C)c2=O)cc1C`, which growth inhibition is on record?
Answer: -17.2%

Question: For `Cn1c(=O)c2[nH]c(SCC(=O)O)nc2n(C)c1=O`, which growth inhibition is on record?
Answer: 3.35%

Question: For `Cc1cc2c(=O)cc(-c3ccc(C(F)(F)F)cc3)oc2c(C(=O)O)c1C`, which growth inhibition is on record?
Answer: -2.3%

Question: With `Cc1cnc2cccc(C)c2c1Cl` as the molecule, how does the growth inhibition read?
Answer: 10.3%

Question: Which growth inhibition does the source give for `CO/N=C1/c2sccc2[C@H](NC(=O)C(Cc2ccccc2)NC(=O)OC(C)(C)C)[C@@H]1O` (stereo not given in full) here?
Answer: -14%

Question: For `C(=Nc1ccc2ccccc2c1)c1cccs1`, which growth inhibition is on record?
Answer: 12.6%

Question: Which growth inhibition does the source give for `O=C(Nc1ccc2ccccc2c1)C(F)(F)F` here?
Answer: -4.25%

Question: Which growth inhibition does the source give for `CCCCCCCC(=O)NN(Cn1c(=S)sc2ccccc21)Cn1c(=S)sc2ccccc21` here?
Answer: 26.7%

Question: With `Cc1cc(=O)oc2c(CNC(Cc3ccccc3)C(=O)O)c(O)ccc12` (stereo not given) as the molecule, how does the growth inhibition read?
Answer: -24.3%

Question: With `O=C(N/N=C/c1ccc(Cl)cc1)c1ccccc1NC(=O)C1CC1` as the molecule, how does the growth inhibition read?
Answer: 28%

Question: For `CN(C)C1CS(=O)(=O)OC2=C1COCC2` (stereo not given), which growth inhibition is on record?
Answer: -0.7%

Question: Which growth inhibition does the source give for `COc1cc2cccc(NC(=O)c3cc(OC)c(OC)c(OC)c3Br)c2cc1OC` here?
Answer: 16.6%

Question: Which growth inhibition does the source give for `CCOCCOCCOC(=O)CC(C)=O` here?
Answer: 5.5%

Question: For `CC(CO)CCC(=O)C(C)C1CC2(C)CCC3C(CCC4CC(O)CCC43C)C2C12SCCS2` (stereo not given), which growth inhibition is on record?
Answer: -7.8%

Question: Which growth inhibition does the source give for `C(=Nc1ccc(N2CCOCC2)cc1)c1ccc2c(c1)OCO2` here?
Answer: -15.2%

Question: For `Cc1ccc(S(=O)(=O)NCNS(=O)(=O)c2ccc(C)cc2)cc1`, which growth inhibition is on record?
Answer: 2.05%

Question: With `COc1cc(/C=C/C(=O)N[C@@H]2C(=O)N3[C@@H]2SC(C)(C)[C@@H]3C(=O)O)cc(OC)c1OC` as the molecule, how does the growth inhibition read?
Answer: -34.8%

Question: With `O=P(O)(O)c1ccc(Cl)cc1` as the molecule, how does the growth inhibition read?
Answer: -1.65%

Question: For `CC1(C)CC2(C)OC3(C)CC(C)(C)OC3(C)OC2(C)O1` (stereo not given), which growth inhibition is on record?
Answer: 8.55%

Question: Which growth inhibition does the source give for `NC(=S)NNCC(=O)CC(O)(C(F)(F)F)C(F)(F)Cl` (stereo not given) here?
Answer: -21.6%

Question: Which growth inhibition does the source give for `Oc1c(O)c(Cc2ccccc2)c(Cc2ccccc2)c(Cc2ccccc2)c1Cc1ccccc1` here?
Answer: 23.3%

Question: Which growth inhibition does the source give for `COC(=O)c1cc(C)c(C(=O)O)c(C)c1` here?
Answer: 26.6%

Question: Which growth inhibition does the source give for `CC(C)(C)OC(=O)CC1(C)NC(C(=O)O)C(C)(C)S1` (stereo not given) here?
Answer: -10.9%

Question: Which growth inhibition does the source give for `O=C(c1ccc([N+](=O)[O-])cc1)c1cc2ccccc2oc1=O` here?
Answer: -9.85%

Question: For `CCCCCCCSCC1OC(n2cnc3c(N)ncnc32)C(O)C1O` (stereo not given), which growth inhibition is on record?
Answer: 11.4%

Question: Which growth inhibition does the source give for `CC1N(N2C(=O)CS(=O)(=O)C2C)C(=O)CS1(=O)=O` (stereo not given) here?
Answer: 25.3%

Question: With `CN(CCN(C)C(=O)CCn1cc(F)c(=O)[nH]c1=O)C(=O)CCn1cc(F)c(=O)[nH]c1=O` as the molecule, how does the growth inhibition read?
Answer: 50.4%

Question: With `COc1cc2c(c3c1CCC(C)(C)O3)Cc1c(cc(OC)c(OC)c1CCC(C)(C)O)O2` as the molecule, how does the growth inhibition read?
Answer: 3.6%

Question: With `NCC(=O)NCCC(=O)O` as the molecule, how does the growth inhibition read?
Answer: 1.75%

Question: With `CC(=O)OCC1COC(C)(c2ccccc2)O1` (stereo not given) as the molecule, how does the growth inhibition read?
Answer: -6.65%

Question: For `CC/C(=C\c1ccc(OC)cc1)c1ccc(OC)cc1`, which growth inhibition is on record?
Answer: 7.05%

Question: With `CC(=O)OC(C)=O` as the molecule, how does the growth inhibition read?
Answer: 8%

Question: For `NC(=O)N1CCCCC1`, which growth inhibition is on record?
Answer: 24.4%

Question: For `C=C1C(=O)OC2(C)CCC1CC1OC1(C)CC/C=C(\C)CCC2OC(C)=O` (stereo not given), which growth inhibition is on record?
Answer: 17.4%

Question: Which growth inhibition does the source give for `CCc1nc(N)nc(C(=O)NCCNC(=O)c2nc(N)nc(CC)c2C)c1C` here?
Answer: -11.6%

Question: Which growth inhibition does the source give for `COC(=O)C(=O)C(C(=O)c1cccc2ccccc12)c1nc2n(c1O)C(=N)N=N2` (stereo not given) here?
Answer: 11.6%

Question: For `O=[N+]([O-])c1ccc(-c2ccc(-c3ccccc3)cc2)cc1`, which growth inhibition is on record?
Answer: 5.35%
